This passage reports inhibition results from PubChem BioAssay.

For assay [1], the target named is Nuclear receptor coactivator 1 (Homo sapiens) (UniProt Q15788). Kind of assay: NCOA1 GAL4-fusion reporter inhibition – cell-based, luminescence, quadruplicate, confirmation (AID 588820).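 Note: 0% = DMSO wells and 100% = gossypol 36 µM treated wells.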 The conditions noted are these: HEK293 GAL4-SRC1 luciferase reporter, at 3.6 µM, hits give high values. (A reporter such as luciferase makes a cellular process visible.)
Assay [2] can be described thus: repression of VP16-driven luciferase reporter – cell-based, luminescence, high throughput, counter-screen for SRC1 inhibitor project (AID 588824; in the data active = inhibition above about 25%). The conditions noted are these: cell-based VP16 transactivation luciferase luminescence; at 3.6 µM; hits give high values.
The nature of assay [3]: StAR promoter reporter inhibitors, counter-screen for LRH-1 inverse agonist project, cell-based, luminescence, high throughput (AID 651611; in the data active = inhibition above about 28%). The conditions noted are these: StAR promoter luciferase reporter counterscreen, at 3.6 µM, hits give high values. For orientation: A counterscreen serves to expose hits that act by an unwanted route or on another target.
The target of assay [4] is Nuclear receptor subfamily 5 group A member 2 (Homo sapiens) (UniProt O00482). Kind of assay: NR5A2 activity suppression in reporter cells – cell-based, luminescence, confirmation (AID 651613; in the data active = inhibition above about 42%;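 note: HEK293T cells co-transfected with LRH-1 and StAR promoter luciferase reporter; 0% = vehicle wells and 100% = parental cells lacking receptor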). To be noted: cell-based LRH-1 luciferase reporter, inverse agonism; at 3.6 µM; hits give high values.
Assay [5] has as its target Steroidogenic factor 1 (Homo sapiens) (UniProt Q13285). As to the kind of experiment: inverse agonism at SF1 nuclear receptor – cell-based, luminescence, high throughput, counter-screen for LRH-1 inverse agonist project (AID 651614; in the data active = inhibition above about 44%;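 note: cells cotransfected with StAR promoter reporter and SF1 expression vector; 0% = vehicle on cells with receptor and 100% = vehicle on cells lacking receptor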). To be noted: cell-based SF1 luciferase reporter, at 3.6 µM, hits give high values.
Assay [6] is described as follows: compounds suppressing VP16-driven luciferase signal – cell-based, luminescence, high throughput, counter-screen for LRH-1 inverse agonist project (AID 651615; in the data active = inhibition above about 33%). To be noted: Gal4-VP16 luciferase reporter cells, at 3.6 µM, hits give high values.
Assay [7] deals with Photoreceptor-specific nuclear receptor (Homo sapiens) (UniProt Q9Y5X4). As to the kind of experiment: retest of NR2E3-NCOR disrupting agonists – cell-based, luminescence, CHO-S two-hybrid, confirmation (AID 624378;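 active = average inhibition above a cutoff equal to the mean inhibition of all tested compounds plus one SD, cut at about 70% in these data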;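 note: 0% = DMSO in NR2E3 cells and 100% = DMSO in cells lacking NR2E3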). The conditions noted are these: CHO-S mammalian two-hybrid NR2E3-NCOR, luciferase luminescence; at 3.98 µM; hits give high values.
The nature of assay [8]: nonselective effects on VP16 transactivation – cell-based, luminescence, CHO-S, high throughput, counter-screen for NR2E3 agonist project, confirmation (AID 624379;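 active = mean inhibition above a cutoff equal to the average over all tested compounds plus one standard deviation, cut at about 70% in these data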;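 note: 0% = DMSO with VP16-transfected cells and 100% = DMSO with cells lacking VP16; higher means less reporter light so more repression of VP16 activity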). To be noted: CHO-S GAL4-VP16 luciferase reporter, at 3.98 µM, hits give high values.
Assay [9] in a line: VP16-driven transactivation reporter suppression – cell-based, luminescence, HEK293, counter-screen for COUP-TFII antagonist project (AID 687007; in the data active = inhibition above about 13%). The conditions noted are these: HEK293 Gal4-VP16 luciferase reporter, at 8.5 µM, hits give high values.
Assay [10] deals with COUP transcription factor 2 (Homo sapiens) (UniProt P24468). Kind of assay: retest of COUP-TFII reporter suppressors – cell-based, luciferase reporter, HEK293, triplicate, confirmation (AID 687008;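 active = mean inhibition over three repeats above a set limit taken from the earlier primary screen, cut at about 38% in these data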;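 note: 100% = cells given the luciferase reporter alone without the COUP-TF2 vector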). The conditions noted are these: HEK293 NGFI-A luciferase reporter, luminescence; at 8.5 µM; hits give high values.

What is called inhibition is the relative decrease from the control value, in per cent.

The structures appear in SMILES notation. A number with no mark means an inactive call. The list shows a part of the results. Activity calls are given as the source filed them.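 Rule for the calls, unless noted: active = mean inhibition above 46.68%, the untreated control wells mean plus 3 SD; inactive = the rest.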

Steroidogenic factor 1 (Homo sapiens), sequence (Q13285 whole entry, looked up, the tested form may be a part): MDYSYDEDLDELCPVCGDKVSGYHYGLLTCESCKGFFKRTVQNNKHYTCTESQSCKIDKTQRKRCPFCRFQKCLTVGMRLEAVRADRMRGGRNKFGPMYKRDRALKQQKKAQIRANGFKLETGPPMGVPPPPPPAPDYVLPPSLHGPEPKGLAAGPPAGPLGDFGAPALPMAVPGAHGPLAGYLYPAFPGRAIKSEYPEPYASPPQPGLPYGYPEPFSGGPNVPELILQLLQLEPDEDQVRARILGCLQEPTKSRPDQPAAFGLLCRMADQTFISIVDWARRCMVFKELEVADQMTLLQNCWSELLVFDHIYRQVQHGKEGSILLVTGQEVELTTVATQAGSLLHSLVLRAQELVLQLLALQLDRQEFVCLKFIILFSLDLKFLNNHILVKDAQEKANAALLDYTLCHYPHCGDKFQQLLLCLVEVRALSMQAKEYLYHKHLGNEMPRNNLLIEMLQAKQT
Nuclear receptor coactivator 1 (Homo sapiens), sequence (Q15788 whole entry, looked up, the tested form may be a part): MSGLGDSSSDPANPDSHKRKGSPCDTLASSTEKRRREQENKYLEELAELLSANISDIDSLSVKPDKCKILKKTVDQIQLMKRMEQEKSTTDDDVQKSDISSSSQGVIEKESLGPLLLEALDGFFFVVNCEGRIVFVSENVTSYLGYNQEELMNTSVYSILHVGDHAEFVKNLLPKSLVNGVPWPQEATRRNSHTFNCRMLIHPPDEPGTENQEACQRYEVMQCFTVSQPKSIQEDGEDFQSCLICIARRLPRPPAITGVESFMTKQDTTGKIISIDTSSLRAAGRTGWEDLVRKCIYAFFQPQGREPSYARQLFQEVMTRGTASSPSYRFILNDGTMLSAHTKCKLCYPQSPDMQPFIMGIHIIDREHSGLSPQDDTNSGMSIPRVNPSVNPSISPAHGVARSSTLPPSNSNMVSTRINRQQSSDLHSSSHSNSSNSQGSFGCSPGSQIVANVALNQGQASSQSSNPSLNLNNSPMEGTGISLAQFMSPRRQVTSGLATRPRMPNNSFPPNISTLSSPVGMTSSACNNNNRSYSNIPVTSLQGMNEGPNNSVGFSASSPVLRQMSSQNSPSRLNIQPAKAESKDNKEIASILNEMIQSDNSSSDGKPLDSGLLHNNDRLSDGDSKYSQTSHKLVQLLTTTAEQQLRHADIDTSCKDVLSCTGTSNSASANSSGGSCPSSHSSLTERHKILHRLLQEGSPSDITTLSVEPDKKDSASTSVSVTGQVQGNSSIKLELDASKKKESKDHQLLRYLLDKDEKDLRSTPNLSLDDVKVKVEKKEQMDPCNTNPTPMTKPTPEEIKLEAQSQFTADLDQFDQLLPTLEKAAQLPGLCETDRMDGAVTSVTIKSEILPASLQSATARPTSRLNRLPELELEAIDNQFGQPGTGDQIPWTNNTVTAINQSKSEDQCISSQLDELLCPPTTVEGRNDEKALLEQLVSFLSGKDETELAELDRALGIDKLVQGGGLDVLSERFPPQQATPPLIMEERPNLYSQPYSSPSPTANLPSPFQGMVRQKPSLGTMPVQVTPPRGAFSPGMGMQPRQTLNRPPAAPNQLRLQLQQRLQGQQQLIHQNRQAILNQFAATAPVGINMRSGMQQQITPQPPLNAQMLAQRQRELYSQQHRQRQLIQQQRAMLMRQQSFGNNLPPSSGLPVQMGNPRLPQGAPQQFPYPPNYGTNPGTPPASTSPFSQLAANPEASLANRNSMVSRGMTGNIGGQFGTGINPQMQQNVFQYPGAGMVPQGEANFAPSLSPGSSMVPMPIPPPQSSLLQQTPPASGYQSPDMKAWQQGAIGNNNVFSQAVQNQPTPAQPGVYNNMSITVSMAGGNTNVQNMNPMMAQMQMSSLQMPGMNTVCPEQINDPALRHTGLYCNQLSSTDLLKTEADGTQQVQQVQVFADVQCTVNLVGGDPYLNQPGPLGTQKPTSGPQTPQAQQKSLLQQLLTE
Nuclear receptor subfamily 5 group A member 2 (Homo sapiens), sequence (O00482 whole entry, looked up): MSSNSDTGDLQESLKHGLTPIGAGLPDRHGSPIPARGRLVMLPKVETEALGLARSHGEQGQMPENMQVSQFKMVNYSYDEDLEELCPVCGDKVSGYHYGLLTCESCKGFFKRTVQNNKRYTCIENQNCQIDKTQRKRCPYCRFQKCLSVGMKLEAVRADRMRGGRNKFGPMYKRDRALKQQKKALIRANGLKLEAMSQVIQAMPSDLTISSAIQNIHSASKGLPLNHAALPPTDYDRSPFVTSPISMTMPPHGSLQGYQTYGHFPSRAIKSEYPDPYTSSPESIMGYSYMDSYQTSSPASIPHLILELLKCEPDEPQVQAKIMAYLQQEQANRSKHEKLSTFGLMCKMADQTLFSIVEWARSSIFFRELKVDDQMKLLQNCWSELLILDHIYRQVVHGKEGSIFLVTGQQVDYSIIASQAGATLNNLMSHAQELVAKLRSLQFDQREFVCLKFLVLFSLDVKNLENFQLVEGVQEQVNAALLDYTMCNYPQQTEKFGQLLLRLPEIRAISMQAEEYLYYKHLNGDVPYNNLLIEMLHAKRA
Photoreceptor-specific nuclear receptor (Homo sapiens), sequence (Q9Y5X4 whole entry, looked up): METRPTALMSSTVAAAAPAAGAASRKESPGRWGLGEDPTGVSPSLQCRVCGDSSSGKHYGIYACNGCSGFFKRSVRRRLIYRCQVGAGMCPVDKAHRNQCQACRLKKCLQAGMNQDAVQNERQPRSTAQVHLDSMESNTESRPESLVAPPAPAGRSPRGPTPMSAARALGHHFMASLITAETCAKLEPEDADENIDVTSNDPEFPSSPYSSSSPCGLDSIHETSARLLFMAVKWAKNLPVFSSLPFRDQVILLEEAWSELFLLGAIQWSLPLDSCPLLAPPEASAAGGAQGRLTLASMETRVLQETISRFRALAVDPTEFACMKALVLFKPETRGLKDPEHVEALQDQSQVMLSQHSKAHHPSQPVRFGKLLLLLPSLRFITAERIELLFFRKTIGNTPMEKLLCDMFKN
COUP transcription factor 2 (Homo sapiens), sequence (P24468 whole entry, looked up): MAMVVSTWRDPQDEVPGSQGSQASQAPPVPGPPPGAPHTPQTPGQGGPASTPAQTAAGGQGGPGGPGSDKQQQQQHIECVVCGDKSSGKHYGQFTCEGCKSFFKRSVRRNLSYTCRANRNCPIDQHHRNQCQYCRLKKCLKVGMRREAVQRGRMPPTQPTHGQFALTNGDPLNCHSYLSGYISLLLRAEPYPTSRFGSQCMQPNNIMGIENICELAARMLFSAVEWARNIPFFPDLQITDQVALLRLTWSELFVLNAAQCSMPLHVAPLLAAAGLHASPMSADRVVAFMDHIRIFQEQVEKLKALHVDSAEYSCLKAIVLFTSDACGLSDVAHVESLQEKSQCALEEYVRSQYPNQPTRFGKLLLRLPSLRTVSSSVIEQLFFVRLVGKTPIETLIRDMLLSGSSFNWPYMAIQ

Consider `CC1(C)CC(N2CCCC2)=CC(=[N+]2CCCCC2)C1`, for which the inhibition was -1.69% in assay [1]; 31% (active) in assay [2]; 21.4% in assay [3]; 64.8% (active) in assay [4]; 54.3% (active) in [5]; 52.5% (active) in assay [6].
As for `CN1CCN(c2nc(-c3cccs3)nc3ccccc23)CC1`, the figures for the inhibition in assay [1] and in [2] were 14.3% and 10%, respectively.
As to `O=C(CSc1nnc(Cn2nnc3ccccc32)o1)N(Cc1ccc(F)cc1)c1ccccc1`, the inhibition in assay [1] was -0.43%; in assay [2], 38.8% (active); in [3], 24.2%; in assay [4], 63% (active); in assay [5], 56.7% (active); in [6] it was 56.9% (active).
In the case of `C[C@H]1Cn2cnc(C(=O)Nc3cccc(Cl)c3)c2C(=O)N1`, the inhibition in [1] is 61.2% (active); in assay [2] it was 34% (active).
Regarding `COc1ccc(Cc2nnc(SCC(=O)Nc3ccc(C)c(Cl)c3)[nH]c2=O)cc1`, the figures for the inhibition in assay [1] and in assay [2] were 6.82% and 7.22%, respectively.
In the case of `Cc1nn(Cc2cccc(F)c2)c(C)c1NC(=O)c1ccc(COc2ccccc2Cl)cc1`, the inhibition was 31.2% in assay [1] and 46.7% (active) in assay [2].
As to `Cc1cccc(C)c1NC(=O)CN(C)CC(=O)Nc1ccc(F)c(Cl)c1`, the inhibition in assay [1] was 4.35%; in [2], 11.2%.
For the compound `CC(=NNC(=S)N1CCCCC1)c1ccccn1`, the inhibition is 36.5% in [1]; 61.5% (active) in assay [2]; 70.5% (active) in [3]; 95.3% (active) in assay [4]; 82.2% (active) in assay [5]; 52.6% (active) in [6].
With `O=C1c2cccc3cc([N+](=O)[O-])cc(c23)C(=O)N1CCN1CCCC1`, the inhibition in assay [1] was -86.9%; in assay [2], 42.6% (active); in [3], 13.3%; in assay [4], 91.6% (active); in assay [5], 68.6% (active); in assay [6] it was 64.2% (active).
For `CN1CCN(c2ccc(CNS(=O)(=O)Cc3cccc(C(F)(F)F)c3)cc2)CC1`, the inhibition in assay [1] is -13.6%; in assay [2], 26.4% (active); in [3], 15.4%; in assay [4] it was 69.8% (active); in [5], 68.1% (active); in assay [6] it was 40.1% (active).
`COc1cccc2c1C(=O)c1c(O)c3c(c(O)c1C2=O)CC(O)(C(C)=O)CC3OC1CC(O)C(O)C(C)O1` (stereo unspecified): the inhibition was -3.87% in assay [1]; 16.4% in assay [2]; 29.2% (active) in assay [3]; 50.7% (active) in assay [4]; 17.4% in assay [5]; 16.1% in assay [6].
For `Cc1sc2ncnc(N3CCN(C(=O)c4ccco4)CC3)c2c1C`, the inhibition in assay [1] is -0.07%; in [2], 7.79%.
For the compound `CN(C)S(=O)(=O)c1ccc(Cl)c(NC(=O)CN2C(=O)NC(C)(C3CC3)C2=O)c1` (stereo unspecified), the inhibition in assay [1] was -2.39%; in assay [2], -2.88%.
Regarding `C#Cc1ccc(NC(=O)C2(C)CCN2C(=O)Cc2ccc(-c3ccccc3)cc2)cc1` (stereo unspecified), the inhibition was 12.8% in assay [1]; 36.2% (active) in [2]; 50.6% in [7]; 52.9% in assay [8]; 6.08% in assay [9]; 44.2% (active) in assay [10].
`Cc1nc2ccc(NC(=O)c3cc(S(=O)(=O)N(C)c4ccccc4)ccc3Cl)cc2s1`: the inhibition is -5.16% in [1]; 33.7% (active) in assay [2]; 30.4% (active) in assay [3]; 57.5% (active) in assay [4]; 59.5% (active) in assay [5]; 47.6% (active) in assay [6].
Regarding `COc1ccc(CCn2c(-c3ccco3)nc3ccccc3c2=O)cc1OC`, the inhibition was -30.6% in assay [1] and -17.7% in [2].
As to `CS(=O)(=O)c1ccc(C(=O)OCC(=O)NC(=O)Cc2ccccc2)cc1`, the inhibition in assay [1] is -5.88%; in assay [2] it was -3.13%.
Regarding `Cc1ccc2c(c1)c(/C=C/c1cc[n+](C)cc1)c(C)n2C`, the inhibition in assay [1] is 32.9%; in assay [2] it was 57.1% (active); in [3] it was 59.6% (active); in assay [4] it was 91.4% (active); in assay [5], 81.1% (active); in assay [6] it was 80% (active).
Turning to `COc1ccc(C(=O)NCCN(C)C)c2nc3ccccc3cc12`, the inhibition in assay [1] was 20.7%; in assay [2], 39.4% (active); in assay [3], 63.9% (active); in [4], 77.7% (active); in [5] it was 60% (active); in assay [6], 65.3% (active).
Consider `Cc1ccc(/C=C2/CNC/C(=C/c3ccc(C)cc3)C2=O)cc1`, for which the inhibition in assay [1] is -19.2%; in assay [2], 43.8% (active); in assay [3], 47% (active); in assay [4] it was 79.3% (active); in assay [5], 64.9% (active); in [6], 80.2% (active).
For the compound `CC1(c2ccc3ccccc3c2)NC(=O)N(CC(=O)N2CCN(Cc3ccccc3)CC2)C1=O` (stereo unspecified), the inhibition in assay [1] is -20.6%; in assay [2] it was 37.1% (active); in [3] it was 12.2%; in assay [4] it was 55.8% (active); in assay [5], 58% (active); in assay [6], 48.8% (active).
With `COc1ccc(CNC(=O)c2cccc3c(-c4cccnc4)coc23)cc1OC`, the inhibition in assay [1] was -25.2%; in assay [2], 43.8% (active); in assay [3] it was 48.5% (active); in assay [4] it was 59.9% (active); in [5] it was 66.4% (active); in assay [6] it was 67.4% (active).
Regarding `CCCCCN(C(=O)CCC(=O)OCC(=O)N(CC#N)c1ccccc1)c1c(N)n(CCCC)c(=O)[nH]c1=O`, the inhibition in assay [1] was -5.77%; in assay [2], 1.44%.
On to `CCN(CC(=O)Nc1ccc(NC(C)=O)cc1)C(=O)C1(c2ccc(Cl)cc2)CCC1`, for which the inhibition in assay [1] was 16.1%; in assay [2], 9.61%; in assay [3] it was -2.92%; in assay [4], 40.1%; in assay [5] it was 27.4%; in [6] it was 11.8%.
As to `NS(=O)(=O)c1ccc(N=Nc2c(O)[nH]c3ccc(Br)cc23)cc1`, the inhibition in assay [1] was 8.56%; in assay [2], 5.38%; in assay [3] it was 38.4% (active); in assay [4], 23.4%; in assay [5] it was 30.4%; in assay [6], 8.51%.
Consider `COc1ccc(NC(=O)C2Cc3c(-c4ccc5c(c4)OCO5)ccnc3O2)cc1OC` (stereo unspecified), for which the inhibition was 0.9% in assay [1]; 34% (active) in assay [2]; 27.9% (active) in assay [3]; 53.5% (active) in assay [4]; 61.1% (active) in assay [5]; 43.5% (active) in [6].
